The record followed here is publication PMC4552634, “A New Set of Chemical Starting Points with Plasmodium falciparum Transmission-Blocking Potential for Antimalarial Drug Discovery” (PLoS ONE, 2015).

The whole screen tested about 13,000 compounds, of which about 3,200 (25%) showed an effect of 50% or more. The list shows a part of the results.

For the assay, the system named is P. falciparum stage V gametocytes. More on the design: BacTiter-Glo ATP luminescence viability of purified stage V gametocytes in 384-well plates, per cent inhibition versus DMSO. As to conditions: 48 h, 5 µM; inhibitor.
The % Inhibition is the change of the read-out against control, counted positive when it falls. Turning to `CCOC(=O)C(C(=O)OCC)c1nc(C)ns1` [TCMDC-131370], the “% Inhibition” value is recorded as 6.156%.

For `CCn1cc(CN2CCCC(C(=O)Nc3ccc(-c4nc5ccccc5[nH]4)cc3)C2)cn1` (centres unmarked) [TCMDC-124674], the “% Inhibition” value was -65.71%.

Regarding `CN(C(=O)Cc1ccc(Cl)cc1)C1CCN(CCCCCNC(=O)/C=C/c2ccc(Cl)c(Cl)c2)CC1` [TCMDC-139988], the “% Inhibition” value is -15.24%.

With `COc1ccc2nccc([C@@H](O)CN3CCC(NCc4cc5cc(C)ccc5s4)CC3)c2c1` [TCMDC-140682], the “% Inhibition” value turned out to be 12.73%.

As to `CC[C@H]1CN2CC[C@@H]1C[C@H]2[C@H](O)c1cc(-c2ccc(Cl)c(Cl)c2)nc2ccc(O)cc12` [TCMDC-141362], the “% Inhibition” value is recorded as 95.45%.

Turning to `O=C(Nc1cccc(Oc2ccccc2)c1)N[C@H]1CCN(Cc2ccc(OCCCN3CCCCC3)cc2)C1` [TCMDC-141785], the “% Inhibition” value stood at 106.3%.

For the compound `CS(=O)(=O)Nc1ccc2[nH]cc(C3CCN(CC4CCC(NC(=O)/C=C/c5ccc(Cl)c(Cl)c5)CC4)CC3)c2c1` (centres unmarked) [TCMDC-139641], the “% Inhibition” value is recorded as -16.95%.

`CC1CN(Cc2ccc(C#N)cc2)CCN1c1ccc(NC(=O)c2cccs2)cc1` (stereo not drawn) [TCMDC-134949]: the “% Inhibition” value was -2.454%.

For the compound `COc1ccc(Cl)cc1N1CCN(CCCNC(=O)c2ccc(-c3nc4cc5ccccc5cc4[nH]3)c(F)c2)CC1` [TCMDC-140099], the “% Inhibition” value was found to be 14.17%.

For the compound `Cc1cc2nc(-c3cccc(C(=O)NC4CCN(Cc5ccccc5)CC4)c3)[nH]c2cc1C` [TCMDC-140424], the “% Inhibition” value is on record as 75.94%.

On to `COc1cc2nc(NCCc3ccccc3)nc(NC(C)c3ccccc3)c2cc1OC` (stereo not drawn) [TCMDC-135384], for which the “% Inhibition” value was 51.56%.

Consider `O=C(NCCCc1ccccc1)c1ccc(O)c(-c2cc(Cl)cc(Cl)c2)c1` [TCMDC-140159], for which the “% Inhibition” value is given as -73.77%.

Take `COc1ccc(NC(=O)c2csc(-c3cc(NC(=O)c4ccnc(N5CCCC5)c4)ccc3C)c2)cc1N1CCN(C)CC1` [TCMDC-136374]: the “% Inhibition” value is given as 23.12%.

For `O=C(c1cc(-c2cccs2)[nH]n1)N1CCN(S(=O)(=O)c2ccc(Cl)s2)CC1` [TCMDC-124701], the “% Inhibition” value is 26.12%.

On to `O=C(Nc1cccc(CN2CCCN(Cc3ccc4c(c3)OCO4)CC2)c1)c1ccc(Cl)c(Cl)c1` [TCMDC-141820], for which the “% Inhibition” value is given as -97.11%.

Regarding `Nc1ncc(-c2cn[nH]c2)cc1-c1nc2ncc(Cl)cc2[nH]1` [TCMDC-133562], the “% Inhibition” value was -10.74%.

For the compound `COc1cccc(OC(C)(C)c2nc(N[C@@H](C)c3ccccc3)c3cn[nH]c3n2)c1` [TCMDC-136619], the “% Inhibition” value was 13.05%.

On to `CCOc1ccc(C=CC(=O)Nc2ccc3nc(N4CCOCC4)cc(C)c3c2)cc1OC` [TCMDC-124420], for which the “% Inhibition” value is -58.06%.

For the compound `COc1ccc(CNCCc2cccs2)cc1-c1ccc(OC)c(S(=O)(=O)NCCN2CCCC2)c1` [TCMDC-132476], the “% Inhibition” value came to 71.75%.

For the compound `O=S(=O)(NCCN1CCCC1)c1ccc(-c2ccc(CNCc3ccc(F)cc3)cc2)cc1F` [TCMDC-132287], the “% Inhibition” value is recorded as 42.7%.

For `Oc1ccc(CCCNc2nc(NCc3ccccc3-c3ccccc3)nc(NC3CCNCC3)n2)cc1` [TCMDC-133389], the “% Inhibition” value stood at 58.76%.

With `COc1ccc(CN2CCC(Oc3cccc(NC(=O)c4ccc(C(F)(F)F)cc4)c3)CC2)cc1` [TCMDC-133735], the “% Inhibition” value is reported as -21.77%.

For the compound `CC(C)Nc1ccc(Nc2ccnc3cc4ccccc4cc23)cc1` [TCMDC-123916], the “% Inhibition” value stood at -35.26%.

Consider `Cn1nccc1C(=O)NCCNCc1ccc(-c2ccc(-c3nc4cc(C(F)(F)F)ccc4[nH]3)s2)cc1.O=C(O)C(F)(F)F` [TCMDC-133018], for which the “% Inhibition” value is recorded as -29.18%.

For `Cc1cccc2c(/C=C/C(=O)NC3CCC(CCN4CCc5ccc(C#N)cc5CC4)CC3)c[nH]c12` (centres unmarked) [TCMDC-139665], the “% Inhibition” value amounted to 43.65%.

For the compound `Cc1cc(OCC2CCCN(c3ncc(C(=O)NC4CC4)cc3Cl)C2)ccc1F` (centres unmarked) [TCMDC-134314], the “% Inhibition” value is reported as 18.53%.

On to `C#CCCC(=O)Nc1cccc(-c2cccc(-c3nc4ccc(C(F)(F)F)cc4[nH]3)c2)c1` [TCMDC-136856], for which the “% Inhibition” value is recorded as 5.566%.

Turning to `O=C(Nc1ccc(C(=O)OCC2CCCN3CCCCC23)cc1)c1ccc([N+](=O)[O-])cc1` (centres unmarked) [TCMDC-124028], the “% Inhibition” value is given as -7.885%.

With `CSc1nccc(-c2ccc3ccnc(N)c3c2)n1` [TCMDC-136641], the “% Inhibition” value was 63.58%.

Consider `Cc1ccc(Nc2nccc(N(C)c3ccc4c(c3)nc(NC(=O)Cc3ccc(Cl)c(Cl)c3)n4C)n2)cc1S(N)(=O)=O` [TCMDC-141965], for which the “% Inhibition” value is on record as -9.254%.

Regarding `CCN(CC)C(=O)c1cccc(C=Cc2ccc(-c3c(C)[nH]c(C)c(Cl)c3=O)cc2)c1` [TCMDC-135819], the “% Inhibition” value was found to be 53.1%.

For `COc1ccc(Nc2ccnc3cc(Cl)ccc23)cc1OC` [TCMDC-124814], the “% Inhibition” value came out at -70.18%.

As to `CS(=O)(=O)NCCCNCc1ccc(-c2ccc(-c3nc4cc(F)ccc4[nH]3)cc2)cc1.O=C(O)C(F)(F)F` [TCMDC-133081], the “% Inhibition” value amounted to -74.36%.

For the compound `NC(N)=NC(=O)Nc1cc(F)c(Cl)c(Br)c1` [TCMDC-137510], the “% Inhibition” value is recorded as -16.64%.

On to `c1ccc(CN2CCC(NCc3ccc(-c4cccc(CNC5CCCC5)c4)cc3)CC2)cc1` [TCMDC-140491], for which the “% Inhibition” value was 106.1%.

As to `CN(C(=O)c1ccccc1)C1c2cc(C#N)ccc2OC(C)(C)C1O` (centres unmarked) [TCMDC-131573], the “% Inhibition” value turned out to be -17.79%.

For `COc1ccc(N2CCN(CCCCNC(=O)c3ccc(NC(=O)c4ccc(C(F)(F)F)cc4)cc3)CC2)c(OC)c1` [TCMDC-138132], the “% Inhibition” value is on record as -49.13%.

Turning to `O=C(Nc1ccc(CN2CCN(S(=O)(=O)c3ccc(Cl)s3)CC2)cc1)c1cccs1` [TCMDC-136320], the “% Inhibition” value came to 18.17%.

`CCOc1cc(C)ccc1C1CCN(CCCCNC(=O)c2cccc(-c3ccc(C(F)(F)F)cc3)c2)CC1` [TCMDC-138534]: the “% Inhibition” value is 29.59%.

Consider `CCNc1cc(C(=O)N[C@@H](Cc2ccccc2)[C@H](O)CNC(C)CCCC(C)C)cc(N2CCCS2(=O)=O)c1` (some centres unmarked) [TCMDC-138825], for which the “% Inhibition” value was 1.46%.

On to `Cc1cc(CNCCCCCCCNCc2cccc([N+](=O)[O-])c2)ccc1O` [TCMDC-140416], for which the “% Inhibition” value is 12.73%.

As for `COC(=O)c1cc(C(=O)CN(Cc2ccccc2)C(C)C)ccc1O` [TCMDC-131766], the “% Inhibition” value was 18.13%.

Regarding `Cc1cc(Nc2cccc(C(F)(F)F)c2)nc(NCc2ccccc2)n1` [TCMDC-125566], the “% Inhibition” value was 3.225%.

`c1ccc(-c2[nH]c3ccccc3c2CN2CCC(N3CCCCC3)CC2)nc1` [TCMDC-141636]: the “% Inhibition” value is given as 54.53%.

In the case of `CC(=O)c1cccc(NC(=O)NC2CCN(CCCCCNC(=O)/C=C/c3ccc(Cl)c(Cl)c3)CC2)c1` [TCMDC-135716], the “% Inhibition” value is on record as -43.54%.

As to `CCOC(=O)C1=C(C)NC2=C(C(=O)C(C(=O)OC)C(C)C2)C1c1cc(Br)c(OCC)c(OC)c1` (stereo not drawn) [TCMDC-125139], the “% Inhibition” value turned out to be 94.17%.

As to `O=C(NC1CCN(Cc2ccc(F)cc2)CC1)c1ccc(-c2cccc(C(F)(F)F)c2)s1` [TCMDC-134358], the “% Inhibition” value is listed as -14.39%.

With `OCc1c(Cl)cc(Cl)cc1CNCCCNc1nc2ccccc2[nH]1` [TCMDC-140012], the “% Inhibition” value was -23.66%.

As for `CCCCCC(C)c1cc(O)c2c(c1)OC(C)(C)C=C2C1=CCN(Cc2ccccc2)CC1` (centres unmarked) [TCMDC-131350], the “% Inhibition” value is reported as -56.28%.

Turning to `O=C(NC1CC1)c1ccc(N2CCC(Cc3ccccc3)CC2)c([N+](=O)[O-])c1` [TCMDC-123724], the “% Inhibition” value is listed as 45.67%.

With `N=C(N)c1ccc(NCc2cccc(C(=O)O)c2)cc1` [TCMDC-136136], the “% Inhibition” value is on record as -78.43%.

In the case of `CN(C)CCCN1CCN(Cc2ccc(-c3ccc(-c4nc5ccccc5[nH]4)s3)cc2)CC1` [TCMDC-136769], the “% Inhibition” value is given as 73.2%.

With `CC1(C)N=C(N)N=C(N)N1c1ccc(I)cc1` [TCMDC-124271], the “% Inhibition” value is 5.763%.

As for `CC1(C)S(=O)(=O)CC(O)CS1(=O)=O` [TCMDC-131669], the “% Inhibition” value was determined as 10.31%.

`COc1cc(OC)cc(C(=O)Nc2cccc(-c3cn4ccc(C)cc4n3)c2)c1` [TCMDC-124622]: the “% Inhibition” value stood at 4%.

For `CC(C)c1ccc(NC(=O)c2ccc(C(=O)NCC3CCN(CC4CCCCC4)CC3)cc2)cc1` [TCMDC-136753], the “% Inhibition” value came out at 4%.

With `COc1cc2nc(N[C@@H](CO)c3ccccc3)nc(NCc3ccccc3)c2cc1OC` [TCMDC-132024], the “% Inhibition” value was 6.921%.

With `COc1ccc(C(=O)Nc2ccc(-c3nc4ccc(C)cc4[nH]3)cc2)cc1OC` [TCMDC-124358], the “% Inhibition” value is on record as 77.27%.

On to `CCC(CC)(Cc1ccccc1)NC(=O)[C@H](CC(C)C)Nc1ccc(C#N)c2ccccc12` [TCMDC-136625], for which the “% Inhibition” value worked out at -7.489%.

On to `CC(C)c1cc2c(cc1O)C(Cc1ccccc1Cl)N(C)CC2` (centres unmarked) [TCMDC-137322], for which the “% Inhibition” value is reported as -86.96%.

As to `CCOc1c(CNCCCNc2cc(=O)c3ccccc3[nH]2)cc(I)cc1C(C)(C)C` [TCMDC-140132], the “% Inhibition” value came out at -43.73%.

Regarding `Cc1cc(C)c(C(=O)Nc2ccc3nc(C)cc(N)c3c2)c(C)c1` [TCMDC-139379], the “% Inhibition” value is -0.864%.

As to `O=C1COC2(CN1C1CCN(Cc3ccc(O)c(Cl)c3)C1)c1ccccc1-c1ccccc12` (stereo not drawn) [TCMDC-136342], the “% Inhibition” value is recorded as -3.473%.

Consider `N#CC(c1ccc(F)cc1)c1ccc2c(C(F)(F)F)cc(C(F)(F)F)nc2n1` (stereo not drawn) [TCMDC-123761], for which the “% Inhibition” value is given as -46.13%.

As to `Cc1cc(NC(=O)c2cccs2)ccc1OC1CCN(Cc2ccccc2)CC1` [TCMDC-133988], the “% Inhibition” value is listed as 37.37%.
